ALDH1A1 inh: inhibitors of human aldehyde dehydrogenase 1A1; Purified ALDH1A1, NADH fluorescence, propionaldehyde substrate; Potency, µM (series often up to 75.3 µM), without a hit: top-dose activity, negative = inhibition, actives largely listed as inhibitors; AID 1030; P00352; 220,000 tested, 7.3% active; active means well fitted inhibition curve with a large enough effect, not every such curve was filed as active; inconclusive means small, poorly fitted or top-dose-only effect, or another doubt; inactive means no such curve, though single readings can be large or run the other way;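 further: potency means the concentration at half of the fitted maximal effect; plate controls were no enzyme wells and a reference inhibitor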
Target sequence (P00352 whole entry, looked up): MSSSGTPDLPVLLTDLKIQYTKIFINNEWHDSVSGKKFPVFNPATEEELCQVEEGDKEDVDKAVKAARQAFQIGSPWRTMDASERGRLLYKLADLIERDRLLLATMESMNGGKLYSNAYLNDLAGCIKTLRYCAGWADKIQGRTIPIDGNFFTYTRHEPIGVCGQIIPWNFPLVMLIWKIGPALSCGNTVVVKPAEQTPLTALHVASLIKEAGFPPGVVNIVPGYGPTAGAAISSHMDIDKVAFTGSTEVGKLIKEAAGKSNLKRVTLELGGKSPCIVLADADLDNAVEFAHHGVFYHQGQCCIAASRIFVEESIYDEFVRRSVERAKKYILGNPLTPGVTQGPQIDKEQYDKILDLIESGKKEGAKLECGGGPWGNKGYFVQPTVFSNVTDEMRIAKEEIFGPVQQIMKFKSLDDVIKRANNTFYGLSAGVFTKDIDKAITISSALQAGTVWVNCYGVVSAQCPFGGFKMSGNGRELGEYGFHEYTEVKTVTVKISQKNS
HTT aggregate: inhibitors of mutant huntingtin aggregate formation in PC12 cells | 220,000 tested, 1.1% active | AID 1688 | Potency, µM (highest dose often 46.1 µM), inactives show at the top dose activity change, negative = inhibition, usual class: inhibitors | PC12 HttQ103-GFP aggregates, Acumen cytometry, 40 h; further: potency means the concentration at half of the fitted maximal effect; on the % scale 0 is the no-effect control and ±100 the full control effect; nearly all actives have a fitted effect of over 60% in size
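Read-out: GFP aggregate count by laser scanning cytometer (488 nm excitation, 500-530 nm emission, 1–25 µm objects >6 SD above background). Cells: PC12, inducible HTTex1-Q103-GFP, 100 nM tebufenozide; compounds titrated.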
HPGD inh: HPGD (human) dehydrogenase inhibition. Potency, µM, inactives show at the top dose activity change, negative = inhibition, actives largely listed as inhibitors. P15428. 150,000 tested, 4.3% active. purified HPGD, NADH fluorescence kinetic, PGE2 substrate. AID 894; active means well fitted inhibition curve with a large enough effect, not every such curve was filed as active; inconclusive means small, poorly fitted or top-dose-only effect, or another doubt; inactive means no such curve, though single readings can be large or run the other way; further: potency means the concentration at half of the fitted maximal effect; on the % scale 0 is the no-effect control and ±100 the full control effect
Target sequence (P15428 whole entry, looked up): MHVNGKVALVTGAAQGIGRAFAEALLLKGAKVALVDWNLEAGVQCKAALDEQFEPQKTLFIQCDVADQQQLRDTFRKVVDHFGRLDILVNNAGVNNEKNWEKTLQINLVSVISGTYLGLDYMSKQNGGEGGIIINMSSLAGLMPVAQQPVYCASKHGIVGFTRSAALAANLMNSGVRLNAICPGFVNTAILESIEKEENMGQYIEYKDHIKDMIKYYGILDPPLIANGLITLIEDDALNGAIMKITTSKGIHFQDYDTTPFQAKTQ
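20 nM HPGD preincubated 15 min at room temperature with compound in 50 mM Tris-HCl pH 8, 0.01% Tween 20. Started with 1 mM NAD+ and 30 uM prostaglandin E2; NADH fluorescence (360/450 nm) read 5 times over 30-s intervals, last minus first.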
HTT cytoprotect: Huntington cell model cytoprotection by ATP luminescence; PC12 HTT-Q103 induced, cytoprotection, ATP luminescence, 40 h; Potency, µM (highest dose often 56.4 µM), for the others: cytoprotection (ATP increase), actives largely listed as activators; 230,000 tested, 0.14% active; further: potency means the concentration at half of the fitted maximal effect; % of control where 0% means no effect; nearly all actives have a fitted effect of over 45% in size
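Huntington model: PC12 line, ecdysone-inducible HTTQ103 exon1–GFP, tebufenozide 100 nM. Test articles in a dose series. Endpoint luminescence from cellular ATP.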
PNC assembly inh: perinucleolar compartment assembly inhibition. PC3M PTB-GFP, PNC prevalence imaging, 16 h; stronger effect = lower value. activity change (PNC), negative = inhibition, % at 10 µM. 140,000 tested, 3.1% active;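 active means readout at or below -70, meaning at least 70% loss of cells showing the perinucleolar compartment, a nuclear body marking cancer cells; inconclusive means readout between -30 and a set limit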;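 further: plate controls were DMSO wells for no effect and camptothecin positive control wells for full effect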
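Read-out is percentage of cells bearing a perinucleolar compartment, from automated 20x imaging of fixed, Hoechst-stained PC3M PTB-GFP cells. Cells were seeded 4 h, then exposed 16 h to compound (23 nl of library stock) in duplicate plates.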
RGS12 GoLoco inh: RGS12 GoLoco-Gai1 interaction inhibition; P63096; Gai1:RGS12 GoLoco peptide FP, rhodamine, 10 min; Potency, µM (titrated, usually from 61.6 µM), without a hit: at the highest dose activity, negative = inhibition, usual class: inhibitors; 230,000 tested, 0.44% active; AID 880; active means well fitted inhibition curve with a large enough effect, not every such curve was filed as active; inactive means no such curve, though single readings can be large or run the other way; further: potency means the concentration at half of the fitted maximal effect; on the % scale 0 is the no-effect control and ±100 the full control effect; nearly all actives have a fitted effect of over 30% in size
Active calls of the source: *; ? = inconclusive; . = no result shown; [ ] = dose if it differs, or a comment. This is a sample that favours compounds with a hit; in the whole collection about 11% have one here. Unless noted, the call rests on the fitted dose curve; in most records, active means well fitted curve in the direction sought with a large enough effect; inconclusive means small, poorly fitted or top-dose-only effect, or another doubt; inactive means no such curve, though single readings can be large; an effect the other way counts as inactive or inconclusive.

SMILES | ALDH1A1 inh | HTT aggregate | HPGD inh | HTT cytoprotect | PNC assembly inh | RGS12 GoLoco inh
COc1ccc(/C(O)=C2\C(=O)C(=O)N(c3cc(C)on3)C2c2ccccc2OC)cc1C (stereo not given) | -28% | 7% | . | -12% | 6 | .
O=[N+]([O-])c1cnc2ccccc2c1 | 10µM* | 6% | -1% | . | -2 | 6%
C/C(=N\NC(=O)c1ccc(CN2CCc3ccccc3C2)cc1)c1ccccc1O | ? | 10µM* | . | -171% | . | 1%
C=CCn1c(-c2ccc(OC)c(OC)c2)n[nH]c1=S | -2% | 15% | -3% | -28% | -15 | 22%
CCN1CCCc2cc(CN(CCN3CCOCC3)C(=S)Nc3ccc(C)cc3)ccc21 | 6.3µM* | 5% | . | -45% | . | 66%
Cc1ccc(S(=O)(=O)C2(C(=O)Nc3nccs3)CC2)cc1 | -8% | 0% | -13% | -14% | 45 | 3%
CCOc1ccc(S(=O)(=O)Nc2ccc(C(=O)NN)cc2)cc1 | . | 17%[9.22 µM] | . | 28%[10 µM] | . | -2%
COC(=O)C1=C(C)NC(=O)/C1=C\c1cc(C)n(-c2ccccc2C)c1C | ? | 18%[9.22 µM] | -13% | 5% | -19 | 3%
Cc1ccc(C(=O)NC(=S)Nc2ccc3c(c2)OCCO3)c(C)c1 | ? | -24% | -2% | -27% | 25 | -2%
CCCc1nc(SCC(=O)N2CCC(Cc3ccccc3)CC2)c2c(=O)n(C)c(=O)n(C)c2n1 | 18µM* | 25µM* | -17% | -26% | ? | 0%
COc1ccc(-c2cc(=O)c3ccccc3s2)cc1 | ? | -20% | 7.9µM* | -101%[10 µM] | 13 | 14%
CCCNC(=O)OC[C@@H]1O[C@H](CCO/N=C(\C)CCN2CCc3nc(-c4ccccc4)c(-c4ccccc4)cc3C2)C=C[C@@H]1Oc1ccc(OC)cc1 | 2%[13.5 µM] | . | . | -9%[10 µM] | . | .
CC(C)CC(=O)NC(=S)NNC(=O)c1ccc([N+](=O)[O-])cc1 | -4% | -2% | 32µM* | -10%[10 µM] | -3 | 2%
O=C(c1cccs1)N1CCN(c2ncccn2)CC1 | ? | -4% | -16% | 5% | 44 | -3%
Cc1ccnc(NC(c2ccsc2)c2ccc3ccc(C)nc3c2O)c1 (stereo not given) | 25µM* | 8%[9.22 µM] | . | -19%[1.9 µM] | . | -3%
Cc1ccc(C(=O)[C@@H]2[C@@H]3[C@@H](C(=O)[C@@H]4OC[C@H]3O4)[C@@H]3C=Cc4ccccc4N23)cc1 | . | . | . | -3% | . | .
CCOC(=O)C1=C(C)Nc2nnnn2C1c1ccc(OC)c(Br)c1 (stereo not given) | -7% | 21% | -21% | -9%[10 µM] | -19 | 7%
Cc1ccc2cc(C#N)c(SCC(=O)NCC3CCCO3)nc2c1 (stereo not given) | -10% | -6% | -23% | -28% | 21 | -4%
CC(C)c1ccc(C2C(C#N)=C(N)N3C(=C2C#N)Sc2ccccc23)cc1 (stereo not given) | 0% | 7% | ? | 4% | 45 | 8%
O=C(CN1CCOCC1)Nc1ccc([N+](=O)[O-])cc1Br | -4% | -13% | . | -44% | . | 8%
Cc1oc(C)c2c(=O)ccc3c(c12)OC(N)=C(C#N)C3c1ccccc1Cl (stereo not given) | 25µM* | ? | -10% | -18% | -22 | 88%
Cc1ccsc1C(=O)NNC(=O)C1CC=CCC1C(=O)O (stereo not given) | 1% | 7% | -7% | . | ? | 1%
CC1(C)NC(=O)N(CC(O)CN2CCCCC2)C1=O (stereo not given) | -2% | 33% | 2% | 1%[1.9 µM] | -94* | 5%
CC(=O)c1cccc(S(=O)(=O)NC2CCCCCC2)c1 | 10µM* | -21% | -14% | 3%[10 µM] | 20 | 3%
Cc1cccc(C)c1OCc1nnc2c3cnn(C)c3ncn12 | ? | -18% | -11% | -5% | -22 | 10%
SMILES | ALDH1A1 inh | HTT aggregate | HPGD inh | HTT cytoprotect | PNC assembly inh | RGS12 GoLoco inh
O=S(=O)(c1ccccc1)N1CCC2(CCCN(c3ncccn3)C2)CC1 | -4% | . | -14% | 13% | . | -3%
c1cncc(-c2nnc(SCc3cccc4ccccc34)o2)c1 | -3% | 10% | 25µM* | 2% | ? | 7%
COc1ccc(OC)c(NC(=S)NN2CCOCC2)c1 | 10% | 11µM* | -4% | -7%[10 µM] | 0 | -1%
Cc1ccc(NC(=S)/C(=C(\[O-])c2ccc(Cl)s2)[n+]2cccc(CO)c2)cc1C | 14µM* | -25% | . | . | . | 22%
O=C(CCC(=O)N(CC(=O)NC1CCCC1)Cc1ccc2c(c1)OCO2)Nc1ccccn1 | -4% | 1% | . | 4% | -94* | .
CCN(CCCNC(=O)c1c(C)cc(=O)oc1C)c1ccccc1 | 7.9µM* | 26% | -19% | 26%[10 µM] | ? | 1%
O=C(CN(Cc1ccc2c(c1)OCO2)C(=O)CNS(=O)(=O)c1ccccc1)NCc1ccco1 | 4.5µM* | -7% | -9% | 5%[1.9 µM] | -27 | 4%
COC(=O)c1cn(CC(=O)NC2CCCCCC2)c2ccccc12 | 6% | 4% | -1% | 32%[10 µM] | ? | 8%
CC(C)(C)C(=O)Nc1ccccc1C(=O)NCc1ccco1 | ? | -5%[9.22 µM] | -29% | -4% | -138* | -5%
CN1CCc2nc(SCC(=O)Nc3cccc(F)c3)c(C#N)c(-c3cccs3)c2C1 | 8.9µM* | 25% | -25% | -19% | 14 | 2%
C=C1CCC(O)C/C1=C\C=C1/CCCC2(C)C1CCC2C(C)/C=C/C(C)C(C)C (stereo not given) | 4% | . | -7% | 16%[1.9 µM] | . | 2%
CCC(NC(=O)C1CCC1)c1ccccc1 (stereo not given) | 2% | -10% | -11% | 12%[10 µM] | -100* | 4%
COC(=O)[C@@]1(Cc2ccc(OC)cc2)[C@H]2c3cc(C(=O)N(C)C)n(Cc4nc5ccccc5[nH]4)c3C[C@H]2CN1C(=O)c1ccccc1 | ? | . | -25% | -6% | . | 15%
COc1ccc(-c2coc3cc(O)ccc3c2=O)c(OC)c1O | ? | . | ? | . | . | 5%
CCOC(=O)C1CCN(C(=S)NC2CC3C=CC2C3)CC1 (stereo not given) | 0% | 6%[9.22 µM] | . | 8%[10 µM] | . | 6%
C=CCn1c(SCc2csc(C)n2)nc2sc3c(c2c1=O)CCCCC3 | 22µM* | ? | -6% | -4% | -20 | 4%
CC1CCCN(C(=O)CSc2cnc3ccccc3n2)C1 (stereo not given) | 28µM* | 20% | 4.5µM* | 9% | 10 | 12%
Cn1nccc1C(=O)NC(=S)Nc1sc2c(c1C#N)CCCCC2 | ? | 17% | -6% | -27% | 14 | -2%
CCN1CCCC1CN(Cc1cc2ccc(C)cc2[nH]c1=O)C(=S)Nc1ccc(F)cc1 (stereo not given) | 4% | 0%[9.22 µM] | . | 12%[10 µM] | . | 7%

Assay outcomes deposited in PubChem by National Center for Advancing Translational Sciences (NCATS).
